An excerpt weighted towards active compounds, which were near 2.4% of everything screened.
D2 PAM-1 – HTS Assay for Positive Allosteric Modulators of the Human D2 Dopamine Receptor: Primary Screen for Potentiators. D(2) dopamine receptor (Homo sapiens), P14416. AID 485347, 2010. 340,000 tested, 0.34% active. HEK293 T-REx D2, calcium flux, EC20 dopamine potentiation. potentiation, % at 10 µM;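 active = potentiation over 3 SD above the plate norm, cut at about 30% in these data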; also: 0% is about no effect
Target sequence (P14416 whole entry, looked up): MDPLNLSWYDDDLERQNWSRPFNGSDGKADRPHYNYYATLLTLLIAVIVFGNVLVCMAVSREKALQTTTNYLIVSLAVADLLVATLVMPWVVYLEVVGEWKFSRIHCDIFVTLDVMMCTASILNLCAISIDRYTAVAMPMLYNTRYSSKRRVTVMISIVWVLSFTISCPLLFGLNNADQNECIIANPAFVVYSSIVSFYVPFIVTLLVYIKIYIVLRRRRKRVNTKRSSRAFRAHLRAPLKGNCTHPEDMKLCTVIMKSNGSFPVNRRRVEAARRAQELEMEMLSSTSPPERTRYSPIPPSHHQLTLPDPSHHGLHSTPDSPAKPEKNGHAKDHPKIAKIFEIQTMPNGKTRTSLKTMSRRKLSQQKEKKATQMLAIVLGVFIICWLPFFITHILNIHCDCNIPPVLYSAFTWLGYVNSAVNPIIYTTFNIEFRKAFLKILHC
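Potentiation of an EC20 dopamine calcium response measured kinetically over 180 s, after a preceding 180 s compound-only read flagging agonists. Cells: inducible Hek293 Trex D2 line, 4000/well, cultured overnight at 30 C before dye loading.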
D2 PAM-2 – Beta-Arrestin HTS for Positive Allosteric Modulators of the Human D2 Dopamine Receptor: Potentiators | D(2) dopamine receptor (Homo sapiens), P14416 | DiscoveRx D2 beta-arrestin cells, luminescence, 90 min; 100% = 57 uM dopamine signal | 360,000 tested, 0.23% active | AID 624464, 2012 | potentiation, % (no concentration beside the values); in the data active = potentiation above about 50%
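D2 cells co-treated with compound plus 50 nM dopamine (EC20) for 90 min at 37 deg C to detect potentiation. Beta-arrestin recruitment was read as enzyme-fragment luminescence after 1 h at ambient temperature. Full response was set by 57 uM dopamine.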
D2 ag-1 – HTS Assay for Allosteric Agonists of the Human D2 Dopamine Receptor: Primary Screen for Agonists; 340,000 tested, 0.53% active; HEK293 T-REx D2 cells, calcium flux agonist mode; activation, % at 2 µM;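 active = activation over 3 SD above normal in the single-dose calcium agonist read, cut at about 30% in these data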; also: 0% is about no effect
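Agonism is scored from calcium flux in a force-coupled, inducible HEK293 cell line expressing D2, read kinetically for 180 s after compound addition against dopamine controls.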
D2 ag-2 – Beta-Arrestin HTS for Positive Allosteric Modulators of the Human D2 Dopamine Receptor: Agonists; D(2) dopamine receptor (Homo sapiens), P14416; DiscoveRx PathHunter D2 beta-arrestin, luminescence, 90 min; 100% = 57 uM dopamine signal; activation, % (no concentration beside the values); 360,000 tested, 0.084% active; AID 624465, 2012; in the data active = activation above about 40%
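DiscoveRx PathHunter D2 beta-arrestin cells (2,100/well) attached overnight, then compound-stimulated 90 min at 37 C in HBSS/10 mM HEPES/0.1% Tween-20 buffer; beta-galactosidase complementation read by luminescence after 1 h at ambient temperature. Dopamine 57 uM final (EC100) as control.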
D2 antagonist – HTS Assay for Allosteric Antagonists of the Human D2 Dopamine Receptor: Primary Screen for Antagonists; HEK293 TREx D2 cells, calcium flux, dopamine EC80; inhibition, % at 10 µM; 340,000 tested, 2% active; D(2) dopamine receptor (Homo sapiens), P14416; in the data active = inhibition above about 30%; inactive = below that, where a call was filed; also: 0% is about no effect
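Dopamine at EC80 is the agonist stimulus; test compounds precede it by 180 s. Calcium flux read kinetically in a force-coupled, inducible HEK293 T-REx D2 cell line.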
The depositor's hits bear a star; · = not tested or not shown.

SMILES | D2 PAM-1 | D2 PAM-2 | D2 ag-1 | D2 ag-2 | D2 antagonist
CCn1cc(C(=O)OCC(=O)c2cc(C)n(-c3cccc(C(F)(F)F)c3)c2C)c(=O)c2ccc(C)nc21 | 31* | 8 | -1 | 9 | 2
CN(C1CCCCC1)S(=O)(=O)c1ccc2c(c1)c(=O)c(C(=O)NCc1ccccc1Cl)cn2C | -1 | · | 0 | · | ·
COc1ccccc1N1CCN(C(=O)C2CCN(C(=O)c3ccccc3Cl)CC2)CC1 | 0 | 10 | 1 | -1 | 4
O=c1cc(CN2CCCCCC2)nc2sccn12 | 22 | -4 | 0 | -1 | -4
COc1ccc(NC(=O)C2CCN(S(=O)(=O)c3cc(-c4noc(C)n4)ccc3C)CC2)cc1 | 5 | · | 0 | · | ·
COc1ccccc1N1CCN(C(=O)c2coc(=O)c(Br)c2)CC1 | -15 | -17 | 1 | -2 | 43*
CC(CCc1ccccc1)NC(=O)C(C)OC(=O)c1ccco1 (stereo not given) | 8 | 0 | -1 | -2 | -6
O=C(C1CC(=O)N(c2ccc(F)cc2)C1)N1CCC(c2nc3ccccc3[nH]2)CC1 (stereo not given) | -20 | -10 | 0 | 1 | -13
COc1ccc(C2(C)NC(=O)N(CC(=O)Nc3cccnc3Cl)C2=O)cc1 (stereo not given) | -13 | -10 | 1 | -8 | -5
N#CC1=C(N)OC2=C(CC/C2=C\c2ccc(F)cc2)C1c1ccc(F)cc1 (stereo not given) | -5 | · | 40* | · | 37*
COC(=O)c1ccccc1OCCN1CCCCCC1 | -34 | -17 | 3 | 1 | 39*
COc1cc(CNCCSc2nnnn2C)ccc1OCc1ccccc1C | -10 | · | 1 | · | ·
COc1ccc(N2C(=O)CSC2c2cccc(OC)c2OC)cc1 (stereo not given) | 0 | -8 | 0 | -3 | 51*
Cc1cc(NC(=O)c2c(F)cccc2Cl)no1 | 31* | 5 | -1 | 2 | -17
Nc1ccc2oc(-c3ccccc3Cl)cc(=O)c2c1O | 4 | 2 | 0 | 4 | 50*
CCOC(=O)N1CCc2c(sc3c2c(=O)n(-c2ccc(CC)cc2)c(=O)n3Cc2ccc(F)cc2Cl)C1 | -1 | · | · | · | ·
O=C(NCCCN1CCN(c2ccc(F)cc2)CC1)c1cnn(-c2ccc(F)cc2)c1-n1cccc1 | -17 | · | 4 | · | ·
COc1ccc(C)cc1NC(=O)C(=O)NCC(c1cccnc1)N1CCc2ccccc21 (stereo not given) | 5 | · | -1 | · | ·
COc1cccc(CNC(=O)c2ccc3c(c2)nnn3C2CCCC2)c1 | -10 | · | 0 | · | ·
CCCCN1C(N)=NC[C@H]1Cc1ccc(O)cc1 | -4 | -9 | 0 | -5 | 48*
CCc1cc2c(cc3c(=O)n(CC(=O)NC(C)C)nc(CC)n32)s1 | -4 | · | -1 | · | ·
CCOc1ccc(NC(=O)C2CCC(CNc3c(N4CCC(C)CC4)c(=O)c3=O)CC2)cc1 (stereo not given) | 4 | 6 | 0 | -3 | 31*
CN1CCN(CCCN2c3ccccc3Sc3ccc(S(=O)(=O)N(C)C)cc32)CC1 | -23 | -37 | 1 | -6 | 82*
CC(C)N(Cc1ccccc1)C(=O)C1CCCN(c2ncnc3c2nc2n3CCCCC2)C1 (stereo not given) | -9 | -9 | -1 | 0 | 38*
O=C(CCc1nnc(-c2ccc(-c3ccccc3)cc2)o1)N1CCCCC1 | 16 | -6 | 1 | 7 | 62*
SMILES | D2 PAM-1 | D2 PAM-2 | D2 ag-1 | D2 ag-2 | D2 antagonist
O=C(C[n+]1ccccc1)N/N=C/c1ccccc1Cl | -20 | -1 | 0 | 5 | 36*
O=C1NCCCc2c1oc1ccc(O)cc21 | -7 | -15 | 1 | -4 | -17
COc1cc(CN2CCN(Cc3ccc(C)cc3)C(CCO)C2)cc(OC)c1O (stereo not given) | -18 | -16 | 1 | 3 | 57*
Cn1c(=O)c2c(nc(NCC3CCCO3)n2Cc2ccccc2)n(C)c1=O (stereo not given) | 40* | -12 | 0 | 0 | 12
Cc1ccc(C(=O)N2CCN(Cc3ccc4c(c3)OCO4)CC2)c(Cl)c1 | -30 | -9 | -1 | 2 | 73*
COc1ccc(C2CC(C(F)(F)F)n3nc(C(=O)NCc4c(C)nn(C)c4C)c(Cl)c3N2)cc1 (stereo not given) | -6 | 22 | -1 | 5 | 16
CCc1ccc(CN2C(=O)c3ccccc3C2C(=O)NC2CCCCCC2)cc1 (stereo not given) | -6 | · | -1 | · | ·
Cc1ccc(C(=O)N2CCCC(CCC(=O)N3CCN(c4ccccn4)CC3)C2)cn1 (stereo not given) | 6 | 75* | 0 | -5 | -3
O=C(CSc1nc2ccccc2n1Cc1cccc(F)c1)N1CCN(c2ccc(F)cc2)CC1 | -6 | · | · | · | ·
CN(C)S(=O)(=O)c1ccc(NC(=O)N2CCN(c3ccccc3)CC2)cc1 | 22 | -6 | 3 | -7 | 9
CCOC(=O)/C(=C\c1ccc(N2CCC(c3ccccc3)=N2)cc1)C(C)=O | · | -19 | · | 0 | ·
COc1ccc(OC)c(N2C(=O)CC(Cc3cc(C)cc(C)c3)C2=O)c1 (stereo not given) | 30* | 10 | 0 | -1 | 10
CS(=O)(=O)N1N=C(c2cccs2)CC1c1ccccc1 (stereo not given) | 0 | -10 | 0 | -3 | 32*
COc1ccc([C@H]2CC(=O)C=C(c3ccc(C)c4ccccc34)C2)cc1 | 12 | -7 | -1 | -3 | -5
OCC[C@@H]1C[C@@H](O)[C@H](O)[C@]2(OCCCc3ccccc32)O1 | -2 | -2 | 1 | -1 | -10
CC(NC(=O)c1cccc(Nc2nc3ccccc3n3nnnc23)c1)c1ccccc1 (stereo not given) | 2 | · | · | · | ·
CC[C@@]12C(=O)N(c3cccc(Br)c3)C(=O)N1[C@H](c1ccc(Br)cc1)[C@@H]1C(=O)N(C(C)(C)C)C(=O)[C@@H]12 | -5 | -7 | 1 | -4 | 32*
Cc1ccc(NC(=O)c2nc(S(=O)(=O)Cc3ccc(F)cc3)ncc2Cl)cc1C | -7 | · | 2 | · | ·
CC1(C)C(=O)NC(=O)N1Cc1ccccc1 | -5 | -16 | 0 | -3 | 45*
O=C(NCCc1ccccc1Cl)c1ccc(Cn2c(=O)c3cccn3c3cccnc32)cc1 | -6 | · | 0 | · | ·
COc1ccccc1CCNC(=O)c1ccc(NC(=O)N2CC(C)Sc3ccccc32)cc1 (stereo not given) | -4 | · | 0 | · | ·
COC(=O)c1ccc(NC(=O)CSCc2ccccc2C)cc1 | -10 | -1 | -1 | 1 | 35*

Bioassay records from PubChem BioAssay.
